hcDAF12 agonist – H. contortus DAF-12 activation, primary screen | activation, % at 6.8 µM | HEK293 hcDAF-12 lit1-tk-luc reporter, luminescence; 0% DMSO, 100% Δ7-dafachronic acid | 1.4% of 370,000 active;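 active means activation above the mean of all tested compounds plus 3 SD, cut at about 5.5% in these data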
DAX1 inh-1 – inhibits human nuclear receptor DAX1; P51843; HEK293 Gal4-DAX1 luciferase reporter, luminescence; inhibition, % at 6.75 µM; 0.99% of 340,000 active; AID 504766;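 active means inhibition above the mean over all tested compounds plus 3 SD, cut at about 4.2% in these data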;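 further: inhibition shows as a rise in luminescence from relieved DAX1 repression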
DAX1 inh-2 – inhibitors of DAX1 repression of SF-1 activated StAR promoter; HEK293T StAR-luciferase reporter, SF-1/DAX-1 repression relief; inhibition, % at 6.8 µM; 1.1% of 370,000 active;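 active means inhibition above the mean over all tested compounds plus 3 SD, cut at about 3.6% in these data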;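 further: higher inhibition means more luminescence from relief of DAX-1 repression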
AHR act – activators of human aryl hydrocarbon receptor; P35869; AHR-responsive luciferase reporter cells, luminescence; activation, % at 5 µM; 2.5% of 320,000 active; in the data active means activation above about 47%
Target sequence (P35869 whole entry, looked up): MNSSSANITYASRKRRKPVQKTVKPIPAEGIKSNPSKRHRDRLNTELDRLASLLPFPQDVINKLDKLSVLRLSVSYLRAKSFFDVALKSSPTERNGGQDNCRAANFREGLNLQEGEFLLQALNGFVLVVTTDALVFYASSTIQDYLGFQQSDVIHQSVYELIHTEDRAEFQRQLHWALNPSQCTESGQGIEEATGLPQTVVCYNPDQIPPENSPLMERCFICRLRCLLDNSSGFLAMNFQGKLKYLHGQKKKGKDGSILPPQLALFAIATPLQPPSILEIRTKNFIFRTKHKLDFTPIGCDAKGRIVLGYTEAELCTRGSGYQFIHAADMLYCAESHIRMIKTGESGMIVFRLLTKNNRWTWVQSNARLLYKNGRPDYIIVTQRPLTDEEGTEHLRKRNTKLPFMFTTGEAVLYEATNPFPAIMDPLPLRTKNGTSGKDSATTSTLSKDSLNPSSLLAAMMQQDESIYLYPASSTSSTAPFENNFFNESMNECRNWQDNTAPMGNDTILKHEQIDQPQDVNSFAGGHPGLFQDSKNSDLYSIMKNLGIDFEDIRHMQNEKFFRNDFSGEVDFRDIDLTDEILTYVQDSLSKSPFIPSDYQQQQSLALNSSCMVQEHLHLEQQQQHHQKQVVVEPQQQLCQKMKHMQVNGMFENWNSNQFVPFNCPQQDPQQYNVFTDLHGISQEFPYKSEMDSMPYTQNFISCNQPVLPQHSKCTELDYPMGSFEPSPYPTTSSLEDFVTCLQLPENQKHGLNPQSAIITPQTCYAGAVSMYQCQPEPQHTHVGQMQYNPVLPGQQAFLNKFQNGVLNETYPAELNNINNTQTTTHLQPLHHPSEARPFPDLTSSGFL
ssDAF-12 act – S. stercoralis DAF-12 activation, primary screen; HEK293 ssDAF-12/GRIP1 lit1-tk-luc reporter, luminescence; % of 3 µM dafachronic acid response; activation, % at 6.8 µM; 1% of 370,000 active;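 active means activation above the mean over all tested compounds plus 3 SD, cut at about 0.9% in these data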
hgDAF-12 ag – agonists of H. glycines DAF-12 nuclear receptor; HEK293 GAL4-hgDAF12 UAS-luciferase reporter, agonist luminescence; normalized to butyrate control; activation, % at 6.8 µM; 1.8% of 370,000 active; AID 687014;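 active means activation above a cutoff set at the mean of all screened compounds plus 3 SD, cut at about 10% in these data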
Hits are given with their value. This is a sample that favours compounds with a hit; in the whole collection about 5.7% have one here.

How did Cc1ccccc1CCNC(=O)C1CCCN(c2cnccn2)C1 (centres undefined) do in these assays?
hcDAF12 agonist: inactive; DAX1 inh-1: inactive; DAX1 inh-2: inactive; AHR act: 48.1; ssDAF-12 act: inactive; hgDAF-12 ag: inactive

Results for COC(=O)[C@H](CC(C)C)NC(=O)Nc1ccc(S(N)(=O)=O)cc1 ?
hcDAF12 agonist: inactive; DAX1 inh-1: inactive; DAX1 inh-2: inactive; AHR act: inactive; ssDAF-12 act: inactive; hgDAF-12 ag: inactive

How did Cc1cc(NC(=O)CN(C)C)c([N+](=O)[O-])cc1C do in these assays?
hcDAF12 agonist: inactive; DAX1 inh-1: inactive; DAX1 inh-2: inactive; AHR act: inactive; ssDAF-12 act: inactive; hgDAF-12 ag: inactive

Results for C=C(c1cn(C(C)=O)c2ccccc12)c1cn(C(C)=O)c2ccccc12 ?
hcDAF12 agonist: 5.7; DAX1 inh-1: inactive; DAX1 inh-2: inactive; ssDAF-12 act: inactive; hgDAF-12 ag: inactive

How did COc1ccc(CNC(=O)COC(=O)CN2C(=O)C3CCCCC3C2=O)cc1 (centres undefined) do in these assays?
hcDAF12 agonist: inactive; DAX1 inh-1: inactive; DAX1 inh-2: inactive; ssDAF-12 act: inactive; hgDAF-12 ag: inactive

Results for COC(=O)CN(C#N)c1nc(NCc2ccccc2)nc(OC)n1 ?
hcDAF12 agonist: inactive; DAX1 inh-1: inactive; DAX1 inh-2: inactive; ssDAF-12 act: inactive; hgDAF-12 ag: inactive

How did CC1CCCCN1C(=O)COC(=O)c1ccc(=O)n(Cc2ccccc2)n1 (centres undefined) do in these assays?
hcDAF12 agonist: inactive; DAX1 inh-1: inactive; DAX1 inh-2: inactive; AHR act: inactive; ssDAF-12 act: inactive; hgDAF-12 ag: inactive

What do the screens show for `O=C(OCC#CCSc1nnc(-c2cccc3ccccc23)o1)c1ccc(Br)cc1`?
hcDAF12 agonist: inactive; DAX1 inh-1: inactive; DAX1 inh-2: inactive; AHR act: inactive; ssDAF-12 act: inactive; hgDAF-12 ag: inactive

How did COc1ccc(-n2cc3c(-c4cccc(Br)c4)nnc(C)c3n2)cc1 do in these assays?
hcDAF12 agonist: inactive; DAX1 inh-1: inactive; DAX1 inh-2: inactive; AHR act: 61; ssDAF-12 act: inactive; hgDAF-12 ag: inactive

Results for CCCn1cc(CN2CCN(Cc3ccc(C)o3)C(CCO)C2)c(C)n1 (centres undefined) ?
hcDAF12 agonist: inactive; DAX1 inh-1: inactive; DAX1 inh-2: inactive; AHR act: inactive; ssDAF-12 act: inactive; hgDAF-12 ag: inactive

What do the screens show for `COc1ccc(CC2=CC(=O)c3ccccc3C2=O)cc1`?
hcDAF12 agonist: inactive; DAX1 inh-1: inactive; DAX1 inh-2: inactive; AHR act: inactive; ssDAF-12 act: inactive; hgDAF-12 ag: inactive

Results for COc1cccc(/C=N/NC(=O)C[n+]2ccccc2)c1OC ?
hcDAF12 agonist: inactive; DAX1 inh-1: inactive; DAX1 inh-2: inactive; AHR act: inactive; ssDAF-12 act: 2.3; hgDAF-12 ag: inactive

Results for CCn1c(CN2CCN(Cc3ccc(C)cc3)C(CCO)C2)nc2ccccc21 (centres undefined) ?
hcDAF12 agonist: inactive; DAX1 inh-1: inactive; DAX1 inh-2: inactive; AHR act: inactive; ssDAF-12 act: inactive; hgDAF-12 ag: inactive

Results for O=C(CN1C(=O)CSc2ccc(S(=O)(=O)N3CCOCC3)cc21)NCCCN1CCCCC1 ?
hcDAF12 agonist: inactive; DAX1 inh-1: inactive; DAX1 inh-2: inactive; AHR act: inactive; ssDAF-12 act: inactive; hgDAF-12 ag: inactive

What do the screens show for `O=C1N=c2ccccc2=C1c1sc(=S)n(NC(=O)c2ccccc2)c1O`?
hcDAF12 agonist: inactive; DAX1 inh-1: inactive; DAX1 inh-2: inactive; AHR act: inactive; ssDAF-12 act: 1.0; hgDAF-12 ag: inactive

What do the screens show for `C[n+]1c2n(c3ccccc31)N=C(c1ccc(Br)cc1)CS2`?
hcDAF12 agonist: inactive; DAX1 inh-1: inactive; DAX1 inh-2: inactive; AHR act: 59.8; ssDAF-12 act: inactive; hgDAF-12 ag: inactive

How did CC(=O)n1cc([C@H]2C=C(C(=O)NCc3ccccc3)O[C@@H](OCc3ccc(CO)cc3)C2)c2ccccc21 do in these assays?
hcDAF12 agonist: inactive; DAX1 inh-1: inactive; DAX1 inh-2: inactive; AHR act: 65.4; ssDAF-12 act: inactive; hgDAF-12 ag: inactive

How did O=C(NCCc1c[nH]c2ccccc12)c1cc(Cl)c2c(c1)OCO2 do in these assays?
hcDAF12 agonist: inactive; DAX1 inh-1: inactive; DAX1 inh-2: inactive; AHR act: 48; ssDAF-12 act: inactive; hgDAF-12 ag: inactive

Results for Cn1c(SCC(=O)NCCc2ccccc2)ncc(C(=O)Nc2ccc(F)cc2)c1=O ?
hcDAF12 agonist: inactive; DAX1 inh-1: inactive; DAX1 inh-2: inactive; AHR act: inactive; ssDAF-12 act: 0.9; hgDAF-12 ag: inactive
